Epigenetic reg: derepresses silenced GFP reporter in murine cells; murine LDR cells, GFP reporter derepression, 30 h; Potency, µM (doses to about 53.9 µM), usual class: activators; 280,000 compounds, 0.2% hits; AID 1865; also: nearly all actives have a fitted effect of over 60% in size
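In this reporter-derepression format, murine cells bearing a silenced integrated CMV-GFP locus incubate with test compound (30 h, 37 C), then are washed and imaged; fluorescent objects of 20–120 um count as induced cells.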
ClpP mod: qHTS Assay for Activators of ClpP; ATP-dependent Clp protease proteolytic subunit (Bacillus subtilis (strain 168)), P80244; purified B. subtilis ClpP, FRET peptide cleavage, 20 min; Potency, µM (doses to about 57.5 µM); 340,000 compounds, 1.9% hits; AID 651965, 2013; active = well fitted falling curve with a large enough effect; inconclusive = small, poorly fitted or top-dose-only effect; inactive = no such curve, though single readings can be large or run the other way; also: the source files actives as falling curves though it sought activators and does not explain the sign; nearly all actives have a fitted effect of over 65% in size
Target sequence (P80244 whole entry, looked up): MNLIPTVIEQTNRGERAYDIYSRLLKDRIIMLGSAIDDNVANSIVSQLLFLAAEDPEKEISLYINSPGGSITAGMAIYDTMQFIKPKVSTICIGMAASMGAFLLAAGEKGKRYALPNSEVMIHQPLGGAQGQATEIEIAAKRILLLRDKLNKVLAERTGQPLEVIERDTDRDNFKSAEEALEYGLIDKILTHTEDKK
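Purified B. subtilis ClpP, 10 microg/mL final in Tris/HCl pH8 with KCl, BSA, glycerol and Tween-20, cleaved an Abz/nitrotyrosine-quenched decapeptide. Fluorescence (ex 320, em 430) was read at 0 and 20 min at room temperature. Delta was normalized to 5.8 microM ADEP and DMSO/no-enzyme controls.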
RORg inh: inhibitors of mouse ROR gamma transcriptional activity; Drosophila S2 Gal4-RORgamma UAS-luciferase reporter, 20 h; 310,000 compounds, 5.4% hits; AID 2551; Potency, µM (top dose mostly 53.6 µM), hits mostly inhibitors; also: nearly all actives have a fitted effect of over 60% in size
Target sequence (P51450 whole entry, looked up, the tested form may be a part): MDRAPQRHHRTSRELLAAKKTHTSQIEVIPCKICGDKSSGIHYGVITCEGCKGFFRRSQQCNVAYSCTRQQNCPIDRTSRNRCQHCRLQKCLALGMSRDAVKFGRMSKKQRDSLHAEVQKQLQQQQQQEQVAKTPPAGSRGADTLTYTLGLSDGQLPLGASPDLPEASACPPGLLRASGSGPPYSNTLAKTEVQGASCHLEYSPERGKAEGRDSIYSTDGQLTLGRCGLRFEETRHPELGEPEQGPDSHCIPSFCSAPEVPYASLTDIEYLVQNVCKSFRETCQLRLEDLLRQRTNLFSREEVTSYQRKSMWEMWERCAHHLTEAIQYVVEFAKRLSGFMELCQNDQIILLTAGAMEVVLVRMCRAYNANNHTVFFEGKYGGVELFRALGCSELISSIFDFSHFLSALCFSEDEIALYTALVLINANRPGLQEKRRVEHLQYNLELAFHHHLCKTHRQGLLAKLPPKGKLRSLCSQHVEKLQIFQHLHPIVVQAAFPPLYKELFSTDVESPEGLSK
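Luciferase reporter read in Schneider cells carrying Gal4-RORγ (mouse) and UAS-Photinus luciferase; cells given compound 1 h before 700 uM copper sulfate induction, then incubated 20 h at ambient temperature.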
PINK1 modulator: modulators of PINK1 expression; PINK1 immunofluorescence, high-content cytometry, 24 h; Potency, µM (highest dose often 76.6 µM), usual class: activators; 410,000 compounds, 0.2% hits; active = well fitted activation curve with a large enough effect; inconclusive = small, poorly fitted or top-dose-only effect; cell line not stated here; also: nearly all actives have a fitted effect of over 65% in size
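Stable cell line, 250 cells/well, 12 h attachment; compounds pinned at 5 concentrations, 24 h; CCCP control. Fixed with nuclear dye, primary antibodies 12 h at 10 degrees C, secondary plus cell stain; laser-scanning cytometer read.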
VP16 counter: inhibits Gal4-VP16 luciferase reporter, ROR gamma counter-screen; Drosophila S2 Gal4-VP16 UAS-luciferase, luminescence, 20 h; Potency, µM (top dose mostly 53.6 µM), hits mostly inhibitors; 310,000 compounds, 3.5% hits;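 also: Gal4-VP16 expression switched on by copper sulfate through the metallothionein promoter; nearly all actives have a fitted effect of over 50% in size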
Sfp PPTase inh: inhibitors of Bacillus subtilis Sfp phosphopantetheinyl transferase. Biochemical Sfp PPTase activity, qHTS. Potency, µM, most hits filed as inhibitors. 310,000 compounds, 3.5% hits;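 also: the enzyme is Sfp with the accession as filed and its product quenches rhodamine fluorescence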
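Sfp 15 nM + cpd, 15 min RT; start w/ rhodamine-CoA 5 uM, BHQ-2-YbbR 12.5 uM (final); 50 mM Hepes pH 7.6, 10 mM MgCl2, 0.01% NP-40, 0.01% BSA; read 525/598 nm at 0 and 30 min.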
Numbers stand for hits; [ ] = dose if it differs, or a comment. Shown are actives, neighbours in structure and some others; about 8.1% of the full set was active somewhere. Unless noted, calls follow the shape of the dose curve; as a rule, active = well fitted curve in the direction sought with a large enough effect; inconclusive = small, poorly fitted or top-dose-only effect, or another doubt; inactive = no such curve, though single readings can be large; an effect the other way counts as inactive or inconclusive.

How did COc1cc(/C=N/Nc2ccccn2)ccc1O do in these assays?
Epigenetic reg: inactive; RORg inh: inconclusive; PINK1 modulator: inactive; VP16 counter: inconclusive; Sfp PPTase inh: inconclusive

How did COc1ccc(C(=O)CCN2CCN(c3ccccc3OC)CC2)cc1 do in these assays?
Epigenetic reg: inactive; RORg inh: inactive; PINK1 modulator: inactive; VP16 counter: 2.8µM; Sfp PPTase inh: 50µM

How did Cc1nnc(NC(=O)c2ccc(S(=O)(=O)N3CC(C)OC(C)C3)cc2)o1 (stereo unspecified) do in these assays?
ClpP mod: inactive; RORg inh: 4.47µM; PINK1 modulator: inactive; VP16 counter: 3.98µM; Sfp PPTase inh: inconclusive

Results for Cc1ccc(C(=O)NCc2ccc(N(C)C)cc2)cc1NC(=O)c1nsc2ccccc12 ?
Epigenetic reg: inactive; ClpP mod: inactive; PINK1 modulator: inactive

Results for O=C(c1cccs1)c1cn(CCOc2ccc(F)cc2)c2ccccc12 ?
Epigenetic reg: inactive; ClpP mod: inactive; PINK1 modulator: inactive

How did CCC(Sc1nnc(-c2ccc(F)cc2)c(-c2ccc(F)cc2)n1)C(=O)NC1CCCC1 (stereo unspecified) do in these assays?
Epigenetic reg: inactive; ClpP mod: inactive; PINK1 modulator: inactive

What do the screens show for `CCN1CCN(Cc2nc3cc(NC(=O)c4ccccc4[N+](=O)[O-])ccc3n2CC)CC1`?
Epigenetic reg: inactive; ClpP mod: inactive; PINK1 modulator: inactive

How did CCN(CC)c1ccc(NC(=O)c2ccco2)cc1 do in these assays?
Epigenetic reg: inactive; ClpP mod: inactive; RORg inh: inconclusive; PINK1 modulator: inactive; VP16 counter: inconclusive; Sfp PPTase inh: inactive

How did Cc1c(C)n(Cc2ccc(F)cc2)c2ccc(C(=O)Nc3ccc(Cl)cc3)cc12 do in these assays?
Epigenetic reg: inactive; ClpP mod: 32µM; PINK1 modulator: inactive

What do the screens show for `Cc1cc(NS(=O)(=O)c2ccc(NC(=O)COc3ccc(Cl)cc3)cc2)nc(C)n1`?
Epigenetic reg: inactive; ClpP mod: inactive; PINK1 modulator: inactive

What do the screens show for `COc1ccc(NC(=O)c2cccs2)cc1OC`?
Epigenetic reg: inactive; ClpP mod: inactive; RORg inh: inactive; PINK1 modulator: inactive; VP16 counter: inactive; Sfp PPTase inh: inactive

Results for S=c1[nH]nc(CSc2nc3ccccc3s2)n1Cc1ccccc1 ?
Epigenetic reg: inactive; ClpP mod: inactive; RORg inh: 4µM; PINK1 modulator: inactive; VP16 counter: inactive; Sfp PPTase inh: inactive

What do the screens show for `O=C(NCC(c1ccco1)S(=O)(=O)c1cccs1)c1ccc(C(F)(F)F)cc1` (stereo unspecified)?
Epigenetic reg: inactive; ClpP mod: inactive; PINK1 modulator: inactive

How did CCc1ccc(NC(=O)Nc2cccs2)cc1 do in these assays?
Epigenetic reg: inactive; ClpP mod: inactive; RORg inh: inactive; PINK1 modulator: inactive; VP16 counter: inactive; Sfp PPTase inh: 50µM

Results for O=C(O)/C=C/c1coc2ccccc2c1=O ?
Epigenetic reg: inactive; ClpP mod: inactive; RORg inh: inactive[10 µM]; PINK1 modulator: inactive; VP16 counter: inactive; Sfp PPTase inh: inactive

How did Cc1nc2c(C(=O)NCCc3ccccc3)cnn2c(C)c1Cc1c(F)cccc1Cl do in these assays?
Epigenetic reg: inactive; ClpP mod: inconclusive; PINK1 modulator: inactive

How did Cc1ccc(-c2nc3cnccn3c2Nc2ccc3c(c2)OCO3)cc1 do in these assays?
Epigenetic reg: inactive; ClpP mod: inactive; RORg inh: inactive; PINK1 modulator: inactive; VP16 counter: inactive; Sfp PPTase inh: inconclusive

Results for COC(=O)/C(=C1/Oc2cc(C)oc(=O)c2S1)C(F)(F)F ?
Epigenetic reg: inconclusive; ClpP mod: inactive; RORg inh: 0.708µM; PINK1 modulator: inactive; VP16 counter: 1.12µM; Sfp PPTase inh: inactive

Results for CCN1CCN(CCCNC(=O)Cn2c(-c3cccs3)cc3ccccc32)CC1 ?
Epigenetic reg: inactive; ClpP mod: 10µM; PINK1 modulator: inactive

How did CCN(CC(=O)Nc1ccccc1OC)CC(=O)Nc1ccccc1-c1ccccc1 do in these assays?
Epigenetic reg: inactive; RORg inh: inactive; PINK1 modulator: inactive; VP16 counter: inactive; Sfp PPTase inh: 35µM

What do the screens show for `COc1ccccc1Nc1nc(N)nc(CSC(=S)N2CC(C)CC(C)C2)n1` (stereo unspecified)?
Epigenetic reg: inactive; ClpP mod: inactive; RORg inh: inconclusive; PINK1 modulator: inactive; VP16 counter: 25µM; Sfp PPTase inh: inactive

Results for COC(=O)[C@@]1(Cc2ccc(F)cc2)[C@H]2c3cc(C(=O)N(C)C)n(Cc4ccc(C)o4)c3C[C@H]2CN1C(=O)c1ccccc1 ?
Epigenetic reg: inactive; ClpP mod: inactive; RORg inh: inconclusive; PINK1 modulator: inactive; VP16 counter: inconclusive; Sfp PPTase inh: 15.8µM

Results for CCS(=O)(=O)n1nc(-c2ccc(Cl)cc2)nc1SC ?
Epigenetic reg: inactive; ClpP mod: inactive; RORg inh: inconclusive; PINK1 modulator: inactive; VP16 counter: inconclusive; Sfp PPTase inh: 56µM

Results for COc1ccc(OC)c(CNC(=O)C2CCN(S(=O)(=O)c3ccc4[nH]c(=O)oc4c3)CC2)c1 ?
Epigenetic reg: inactive; ClpP mod: inactive; PINK1 modulator: inactive

Results for O=C(N/N=C/c1ccc([N+](=O)[O-])o1)c1ccncc1 ?
Epigenetic reg: inactive; RORg inh: inconclusive; PINK1 modulator: inactive; VP16 counter: inconclusive; Sfp PPTase inh: inactive

What do the screens show for `Cc1ccc(-c2csc(N3CCN(c4cc5c(cc4Cl)nc(C)n5CCN4CCCCC4)CC3)n2)cc1`?
ClpP mod: inactive; RORg inh: 11µM; PINK1 modulator: inactive; VP16 counter: inconclusive; Sfp PPTase inh: 50µM

How did Cc1onc(-c2ccccc2)c1C(=O)N/N=C/c1cn(C)c2ccccc12 do in these assays?
Epigenetic reg: inactive; RORg inh: 11.2µM; PINK1 modulator: inactive; VP16 counter: inconclusive; Sfp PPTase inh: inactive

What do the screens show for `O=C(NNC(=O)c1cc2ccccc2oc1=O)c1ccccc1`?
RORg inh: inactive; PINK1 modulator: inactive; VP16 counter: inactive; Sfp PPTase inh: 50µM

What do the screens show for `CCc1ccccc1NC(=O)Nc1nnc(N(CC)c2ccccc2)s1`?
Epigenetic reg: inactive; ClpP mod: inactive; PINK1 modulator: inactive

How did O=c1cc(CSc2ccc(Cl)cc2)nc(-c2ccccn2)[nH]1 do in these assays?
ClpP mod: inactive; RORg inh: 4µM; PINK1 modulator: inactive; VP16 counter: 4.5µM; Sfp PPTase inh: inactive
